Screens (PubChem BioAssay)
Compounds with a hit are over-represented: about 3.1% of the library has one in this group of screens.
BoNT A protease = inhibitors of Botulinum neurotoxin A light chain protease; inhibition, % at 10 µM; multiplex microsphere protease substrate cleavage, flow cytometry; AID 588499; 0.17% of 360,000 active; note: plate controls were buffer without enzyme for full effect and enzyme alone for no effect
BoNT F protease = inhibitors of Botulinum neurotoxin F light chain protease; Multiplex microsphere protease cleavage assay, flow cytometry; inhibition, % at 10 µM; 0.22% of 360,000 active; in the data active = inhibition above about 35%, passing the limit was not always enough; inconclusive = no clear call, values can overlap the other calls; note: plate controls were buffer without enzyme for full effect and enzyme alone for no effect
SSB-PriA inh = inhibitors of Klebsiella pneumoniae PriA binding to SSB C-terminal tail. AlphaScreen SSBct-PriA binding, biotinylated peptide. inhibition, % at 33 µM. 0.6% of 430,000 active; in the data active = inhibition mostly above about 37%, no sharp cut-off; inactive = mostly below about 20%;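 note: plate controls were negative control peptide for no effect and reference peptide for full effect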
Anthrax LF prot = blocks Bacillus anthracis lethal factor protease; multiplex microsphere protease cleavage assay, LF; P15917; AID 588501; 0.12% of 360,000 active; inhibition, % at 10 µM; note: plate controls were buffer without enzyme for full effect and enzyme alone for no effect
Target sequence (P15917 whole entry, looked up): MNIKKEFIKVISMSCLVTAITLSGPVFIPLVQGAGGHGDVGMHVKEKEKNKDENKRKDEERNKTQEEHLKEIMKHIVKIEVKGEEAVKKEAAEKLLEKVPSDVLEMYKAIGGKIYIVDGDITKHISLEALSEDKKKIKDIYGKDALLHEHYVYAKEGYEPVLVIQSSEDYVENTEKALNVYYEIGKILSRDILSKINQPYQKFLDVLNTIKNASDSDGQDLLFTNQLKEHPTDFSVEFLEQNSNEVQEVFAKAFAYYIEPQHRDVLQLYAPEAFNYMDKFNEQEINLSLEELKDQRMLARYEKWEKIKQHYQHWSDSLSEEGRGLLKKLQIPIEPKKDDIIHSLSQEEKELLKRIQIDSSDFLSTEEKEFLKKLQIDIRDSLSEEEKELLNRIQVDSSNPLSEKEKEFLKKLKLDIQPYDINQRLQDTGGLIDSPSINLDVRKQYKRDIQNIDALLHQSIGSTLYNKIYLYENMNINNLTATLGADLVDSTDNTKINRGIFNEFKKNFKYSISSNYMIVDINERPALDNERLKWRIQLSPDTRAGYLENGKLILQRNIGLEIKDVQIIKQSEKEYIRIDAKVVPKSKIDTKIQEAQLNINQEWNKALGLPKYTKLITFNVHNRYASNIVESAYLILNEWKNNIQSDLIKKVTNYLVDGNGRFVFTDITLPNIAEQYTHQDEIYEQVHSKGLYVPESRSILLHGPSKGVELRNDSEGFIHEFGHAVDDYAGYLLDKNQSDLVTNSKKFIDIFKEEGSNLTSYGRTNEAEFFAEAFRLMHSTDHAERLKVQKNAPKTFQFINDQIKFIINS
Autofluor counter = compound fluorescence in toxin protease inhibitor counterscreen; compound autofluorescence counterscreen, microsphere flow cytometry; stronger effect = higher value; 3.1% of 360,000 active; fluorescence intensity (concentration not given with the values); in the data active = fluorescence intensity above about 16000; inconclusive = no clear call, values can overlap the other calls
An asterisk follows results filed as active; u = inconclusive; x = not tested or not shown. Cut-off read from the data, not from the text of the source, unless noted: active = inhibition above about 30%; inconclusive = no clear call, values can overlap the other calls; inactive = below that.

SMILES	BoNT A protease	BoNT F protease	SSB-PriA inh	Anthrax LF prot	Autofluor counter
O=C(Nc1ccc2c(c1)OCCO2)c1cc(-n2cnnc2)ccc1Cl	-1.8	-40.4	-7.3	4.5	5415
COc1ccccc1OCc1ccc(C(=O)N2N=C(C(F)F)CC2(O)C(F)F)o1 (configuration not stated)	-2.8	-4.4	2.2	-1.3	16851*
Cc1ccccc1S(=O)(=O)Cc1ccc(C(=O)N2CCN(c3ccccc3F)CC2)o1	1.3	5.7	3.0	-0.6	5160
COc1ccc(C)cc1NC(=O)CSc1ccc(-c2ccncc2)nn1	x	x	32.5	x	x
CC1(C)CC(=O)C2=C(C1)NC1=C(C(=O)c3ccccc31)C2c1ccc(O)cc1 (configuration not stated)	-0.4	-2.9	49.5*	0.8	2116
CC(=O)Nc1ccc2c(c1)nc1n2CCSC1	4.7	1.1	-6.5	-1.1	18041*
Cc1[nH]nc2c1C(=NO)CC(C)(C)C2	x	x	-12.6	x	x
Cn1c(CN2CCCCC2)nc2cc(NC(=O)c3ccccc3)ccc21	1.8	1.2	-5.2	3.7	22188*
O=C(Nc1cnoc1)C1(c2ccc(Cl)cc2)CCCC1	x	x	3.0	x	x
Cc1cc(NC(=O)c2cccc(S(=O)(=O)N3CCCCCC3)c2)no1	-2.3	-5.1	-13.7	-0.8	17368*
Cc1c(N=Cc2nc3ccccc3n2C)c(=O)n(-c2ccccc2)n1C	-0.4	-1.5	-9.4	-3.0	8736
CC1CCN(CCCCOc2ccccc2F)CC1	3.1	-0.2	1.0	1.9	4189
Cc1ccnc(Nc2nc(-c3ccccn3)cs2)c1	x	x	147.0*	x	x
COc1ccc(-n2cnnc2SCc2csc(-c3ccccc3)n2)cc1	u	-1.4	-12.1	-2.8	22341*
Cc1cc(C)n(-c2ccn(Cc3ccc(Cl)cc3Cl)c(=O)n2)n1	-2.5	-3.9	-13.9	-1.3	23685*
Cn1nc(CNS(=O)(=O)c2ccc3c(c2)CCCC3)cc1-c1cccs1	x	x	-11.0	x	x
O=C(O)c1ccc(CS(=O)(=O)Cc2ccccc2F)o1	-0.8	-6.3	-3.7	-4.4	8061
CCOc1ccc(CC(=O)NC2CCN(c3nccs3)CC2)cc1	x	x	-7.0	x	x
O=C(COc1ccccc1F)Nc1ccc2c(c1)C(=O)NCCO2	x	x	-2.0	x	x
O=C1CCC(C(=O)OCC(=O)c2c[nH]c3ccccc23)=NN1	0.1	-3.7	3.4	1.7	2538
CCOC(=O)N1CCC(Nc2c(NCCN3CCN(Cc4ccccc4)CC3)c(=O)c2=O)CC1	2.5	1.9	-5.3	1.0	21681*
Nc1nc(SCC(=O)Nc2cc(C(F)(F)F)ccc2Cl)[nH]c(=O)c1NC(=O)c1ccc(F)cc1	x	x	-10.0	x	x
O=C1CC(N(Cc2ccc3c(c2)OCO3)C(=O)Nc2ccc(F)cc2)C(=O)N1c1ccccc1 (configuration not stated)	u	2.0	-13.3	-0.4	23094*
CCCCn1c(O)c(C(C)=NCCCN(C)C)c(=O)[nH]c1=O	3.6	4.8	-2.8	-2.4	14900
O=[N+]([O-])c1cc(F)c(N2CCc3ccccc3C2)cc1N1CCCCC1	x	x	54.2	x	x
SMILES	BoNT A protease	BoNT F protease	SSB-PriA inh	Anthrax LF prot	Autofluor counter
Cc1cc2nc(-c3cccc(Cl)c3)c(Cc3ccccc3)n2c(C)c1Br	1.0	-6.5	x	-1.1	6508
CCOC(=O)C1=CN(Cc2cccc(F)c2)S(=O)(=O)NC1c1cccc(OC)c1 (configuration not stated)	-0.3	-1.3	46.6*	-5.1	2996
CCOc1cc(C=NNc2nc(-c3cccc(S(=O)(=O)N4CCCC4)c3)cs2)ccc1O	x	x	-9.7	x	x
O=C(NCC(O)(c1cccs1)C1CC1)c1cncc(Br)c1 (configuration not stated)	x	x	3.0	x	x
Cc1cc(C)nc(SCCCn2c(=O)[nH]c3ccccc32)n1	-1.4	-6.6	0.8	-3.8	16659*
c1ccc(-c2nc(NC3CCCCC3)c3ccccc3n2)nc1	x	x	56.5*	x	x
COC(=O)C1=C(C)N(C)C(=O)NC1c1cc(Cl)cc(Cl)c1OC (configuration not stated)	u	-5.2	-1.7	0.4	17435*
Cc1nnc(SCc2c(Cl)cccc2Cl)s1	-0.3	-31.7	-27.4	3.3	5252
CCOC(=O)N1CCN(C(c2ccc([N+](=O)[O-])cc2)c2sc3nc(CC)nn3c2O)CC1 (configuration not stated)	x	x	12.0	x	x
CCCCCc1cc(=O)oc2c(C(CCN3CCN(c4ccccc4)CC3)c3ccc(N(C)C)cc3)c(OC)cc(OC)c12 (configuration not stated)	-0.8	-11.7	1.7	-13.1	3918
O=C1c2ccccc2-c2onc3c(N4CCOCC4)cc(N4CCOCC4)c1c23	x	x	38.0	x	x
CS(=O)(=O)N1CCC(C(=O)NC2CCN(c3nccs3)CC2)CC1	x	x	-9.0	x	x
COc1ccccc1NC(=O)CN1C(=O)C2(OCCCO2)c2ccccc21	1.9	0.9	5.4	0.5	20250*
Cc1ccn2c(=O)nc(SCC(=O)N3CCc4ccccc43)nc2c1	x	x	-3.0	x	x
COc1ccc(CNCCSc2nnnn2C)cc1OC	2.4	0.4	-33.1	-0.3	19838*
CCOC(=O)c1c(NC(=O)[C@H](C)n2nc(C)c3cnn(-c4ccccc4)c3c2=O)sc2c1CCC2	x	x	-13.0	x	x
Cc1ccc(C)c(Nc2c([N+](=O)[O-])cc(C(=O)N3CC(=O)Nc4ccccc43)cc2[N+](=O)[O-])c1	-0.2	-8.9	52.7*	-3.6	2758
COc1ccc(CCC(=O)Nc2ccc(Br)cn2)cc1	u	-3.6	-20.9	-0.7	24589*
COc1ccc2c(c1)-c1c(sn(-c3ccc(OC)c(OC)c3)c1=S)C(C)(C)N2	-2.2	-7.1	70.7	-5.1	4478
COc1cccc(-c2cc(C(=O)NCc3ccco3)no2)c1	-2.8	-4.6	-14.1	-3.2	24153*
CCOC(=O)c1c(NC(=S)NCCc2ccccc2)sc2c1CC(C(C)C)OC2 (configuration not stated)	-0.6	-6.9	3.5	-1.0	2545
COc1cc(NC(=O)CSc2ccc(-c3ccccn3)nn2)cc(OC)c1	0.1	-4.9	77.5*	-3.0	5841
COC(=O)C1C(c2ccccc2)C(C(=O)N2CCOCC2)C1c1ccccc1 (configuration not stated)	u	-1.4	-13.3	-2.2	22025*
Nc1ccc(N2CCCCC2)c2nonc12	33.2*	-21.9	29.1	8.8	3405
CC1Cc2ccccc2N1C(=O)c1ccc(=O)n(C)n1 (configuration not stated)	x	x	-2.0	x	x
SMILES	BoNT A protease	BoNT F protease	SSB-PriA inh	Anthrax LF prot	Autofluor counter
CCOC(=O)C=C1NC2(CCCCC2)Cc2cc(OC)c(OC)cc21	x	x	-5.5	x	x
O=C(CCC(=O)OCC(F)(F)C(F)F)Nc1ccc(Cl)cc1	u	6.5	-8.6	-12.9	17876*
O=c1[nH]c2ccsc2c(=O)n1-c1ccc(F)cc1	-0.2	-0.1	-4.2	-10.1	5911
CCCCN(C)S(=O)(=O)c1ccc(C(=O)Nc2nnc(Cc3cccs3)o2)cc1	x	x	58.0*	x	x
Cc1cc(C(=O)Nc2sc(C)c(C)c2C#N)c(C)o1	u	-1.8	-5.0	1.8	16457*
CC(=O)c1ccc(NC(=O)C2CC(c3ccc(F)cc3)=NO2)cc1 (configuration not stated)	-1.0	-2.9	-17.0	-2.3	23509*
O=C(NCC12CC3CC(CC(C3)C1)C2)c1nn2cccnc2c1Cl	0.3	0.8	-10.1	-3.7	16281*
COc1ccc(C(=O)Nc2ccc(S(=O)(=O)N3CCc4ccccc43)cc2)cc1	-0.9	-5.8	-5.0	-3.3	16637*
CCc1nc(N2CCCCC2C)c2oc3ccccc3c2n1 (configuration not stated)	0.6	-0.9	-13.9	0.9	19411*
COC(=O)C1(C(=O)OC)NOC2C(=O)N(c3ccccc3)C(=O)C21 (configuration not stated)	u	0.5	1.1	0.9	22517*
O=c1c(NCc2ccccc2Cl)nccn1-c1ccc2c(c1)OCO2	x	x	37.0*	x	x
COC(=O)c1sccc1-c1ccc(C=NOCc2c(Cl)cccc2Cl)o1	x	x	-3.5	x	x
O=C(NC1CCCCCC1)c1ccc(S(=O)(=O)NCc2ccco2)cc1	-1.0	-1.3	-0.6	-1.1	23471*
CN(C)c1ccc(C2N(C(=O)N3CCOCC3)CCN2S(=O)(=O)c2ccccc2)cc1 (configuration not stated)	0.1	5.5	-3.7	-2.4	5241
CC(C)Oc1ccc(NC(=O)CCC(=O)O)cc1	-1.4	-0.5	-7.1	-1.2	16641*
